Bioassay records (PubChem BioAssay)
DT40 TDP1 CPT = qHTS for Inhibitors of human tyrosyl-DNA phosphodiesterase 1 (TDP1): qHTS in cells in presence of CPT; 420,000 tested, 12% active; Potency, µM (doses to about 46.2 µM), actives largely listed as inhibitors; chicken DT40 Tdp1-/-;hTDP1 cells + 20 nM CPT, ATP luminescence, 48 h; further: nearly all actives have a fitted effect of over 55% in size
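Chicken DT40 Tdp1-/- cells complemented with human TDP1, 400 cells/well, exposed to compounds plus 20 nM camptothecin for at least 48 h at 37 C; viability read as ATP content by CellTiter-Glo luminescence.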
IL1B secr inh = qHTS for Inhibitors of Inflammasome Signaling: IL-1-beta AlphaLISA Primary Screen; activity change, % at 57.5 µM; AID 743279, 2014; 360,000 tested, 4.7% active; THP-1 LPS/ATP IL-1B secretion, AlphaLISA, 16 h; active compounds read low; in the data active means activity change below about -50%; inconclusive means mostly about -30% to -49%
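Secreted IL-1B measured by AlphaLISA bead assay after 16 h compound exposure of THP-1 cells; compounds (final up to 57.5 uM) added 1 h before LPS (250 ng/mL) and ATP (1.25 mM) stimulation; lower signal means less secretion.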
HT1080 IDH1KD tx = qHTS for induction of synthetic lethality in tumor cells producing 2HG: qHTS for the HT-1080-IDH1KD cell line | Potency, µM (doses to about 46.1 µM), actives largely listed as cytotoxic | 360,000 tested, 2% active | HT-1080 IDH1 knockdown viability, ATP luminescence, 48 h
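% activity derives from luminescence (CellTiter-Glo), normalised to DMSO and no-cell wells. HT-1080-IDH1KD cells, 750/well, had 48 h compound exposure at 37 °C.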
TDP1 cell noCPT = qHTS for Inhibitors of human tyrosyl-DNA phosphodiesterase 1 (TDP1): qHTS in cells in absence of CPT | 420,000 tested, 15% active | Potency, µM (doses to about 46.2 µM), hits mostly inhibitors | DT40 Tdp1-/- hTDP1 cells, no CPT, ATP luminescence, 48 h; further: nearly all actives have a fitted effect of over 55% in size
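A cellular qHTS used chicken DT40 cells lacking endogenous Tdp1 but carrying stably transfected human TDP1. Compounds were applied without camptothecin, and cell growth kinetics were judged by ATP-dependent luminescence after ≥48 hr.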
uPA generation = qHTS for Inhibitors of Cell Surface uPA Generation; cell surface uPA generation assay, qHTS; Potency, µM (top dose mostly 38.3 µM), actives largely listed as inhibitors; 330,000 tested, 0.31% active; active means well fitted inhibition curve with a large enough effect; inconclusive means small, poorly fitted or top-dose-only effect; inactive means no such curve, though single readings can be large or run the other way; tested in mouse RAW 264.7 cells; further: nearly all actives have a fitted effect of over 55% in size
HT1080-NT tox = qHTS for induction of synthetic lethality in tumor cells producing 2HG: qHTS for the HT-1080-NT fibrosarcoma cell line; HT-1080-NT fibrosarcoma viability, CellTiter-Glo ATP luminescence, 48 h; Potency, µM (titrated, usually from 46.1 µM), hits mostly cytotoxic; AID 686970, 2013; 360,000 tested, 1.6% active;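 further: NT is the 2HG producing partner of a matched IDH1 knockdown line; nearly all actives have a fitted effect of over 55% in size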
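Fibrosarcoma NT cells, 750 per well in 5% FBS RPMI, were exposed to compound for 48 hours. Viability: CellTiter-Glo luminescence.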
Hits are given with their value; ! = a repeat was not active; [ ] = remark or other dose. Sampled rows, rich in hits. Any-hit rate of the full collection: about 19%. Unless noted, the call rests on the fitted dose curve; in most records, active means well fitted curve in the direction sought with a large enough effect; inconclusive means small, poorly fitted or top-dose-only effect, or another doubt; inactive means no such curve, though single readings can be large; an effect the other way counts as inactive or inconclusive.

Results for O=C(COc1ccccc1Cl)Nc1ccc2nc(SCC(=O)N3CCOCC3)sc2c1 ?
DT40 TDP1 CPT: inconclusive; TDP1 cell noCPT: 4.11µM

Results for Clc1ccc(OCCCCCN2CCCC2)c(Br)c1 ?
DT40 TDP1 CPT: inconclusive; IL1B secr inh: inconclusive; HT1080 IDH1KD tx: inconclusive; TDP1 cell noCPT: 23µM; uPA generation: inactive; HT1080-NT tox: inconclusive

What do the screens show for `C[C@H](CO)N1C[C@H](C)[C@@H](CN(C)C(=O)Nc2ccccc2)Oc2ccc(NC(=O)CCC(F)(F)F)cc2C1=O`?
DT40 TDP1 CPT: inactive; IL1B secr inh: inactive; HT1080 IDH1KD tx: inactive; TDP1 cell noCPT: inactive; uPA generation: inactive; HT1080-NT tox: inactive

What do the screens show for `Cc1nc2ccccc2n1CCCOc1ccccc1`?
DT40 TDP1 CPT: inconclusive; IL1B secr inh: inactive; HT1080 IDH1KD tx: inconclusive; TDP1 cell noCPT: 23µM; uPA generation: inactive; HT1080-NT tox: inactive

How did CCn1cc2nc(SCC(=O)Nc3ccc(OC)c(OC)c3)n(Cc3ccc(OC)cc3)c(=O)c2n1 do in these assays?
DT40 TDP1 CPT: inconclusive; IL1B secr inh: inactive; HT1080 IDH1KD tx: inactive; TDP1 cell noCPT: inconclusive; uPA generation: inactive; HT1080-NT tox: inactive

How did Cc1cc(C)cc(C(=O)N(CCc2ccccc2)C2CC3CCC(C2)N3C)c1 (stereo not drawn) do in these assays?
DT40 TDP1 CPT: inconclusive; IL1B secr inh: -64.9; HT1080 IDH1KD tx: inconclusive; TDP1 cell noCPT: inconclusive; uPA generation: inactive; HT1080-NT tox: inconclusive

Results for O=C(CN1C(=O)NC2(CCCCCC2)C1=O)c1ccc(OC(F)F)cc1OC(F)F ?
DT40 TDP1 CPT: inconclusive; IL1B secr inh: inactive; HT1080 IDH1KD tx: inactive; TDP1 cell noCPT: inconclusive; uPA generation: inactive; HT1080-NT tox: inactive

What do the screens show for `CCc1ccc2occ(CC(=O)Nc3ccccc3C(F)(F)F)c2c1`?
DT40 TDP1 CPT: inactive; TDP1 cell noCPT: inactive

What do the screens show for `O=C(N/N=C/c1ccc(O)cc1)Nc1cccc2nsnc12`?
DT40 TDP1 CPT: inactive; IL1B secr inh: -98; HT1080 IDH1KD tx: inconclusive; TDP1 cell noCPT: 21µM; uPA generation: inactive; HT1080-NT tox: inconclusive

Results for O=P(O)(O)OP(=O)(O)OP(=O)(O)O ?
DT40 TDP1 CPT: inactive; TDP1 cell noCPT: inactive

What do the screens show for `CC(O)(c1ccccc1)c1nc(-c2cc3ccccc3o2)cs1` (stereo not drawn)?
DT40 TDP1 CPT: 23.1µM; IL1B secr inh: inactive; HT1080 IDH1KD tx: inconclusive; TDP1 cell noCPT: 13µM; HT1080-NT tox: inconclusive

What do the screens show for `C=CCOc1c(Br)cc(CNCCCN2CCOCC2)cc1OC`?
DT40 TDP1 CPT: inactive; IL1B secr inh: inactive; HT1080 IDH1KD tx: inactive; TDP1 cell noCPT: inconclusive; uPA generation: inactive; HT1080-NT tox: inactive

How did O=C(c1cc(-c2cccc(Cl)c2)on1)N1CCCCC1 do in these assays?
DT40 TDP1 CPT: inactive; TDP1 cell noCPT: inactive

How did CCCCCCn1cc(CN2CC(N3CCN(Cc4ccccc4F)CC3)CS2(=O)=O)nn1 (stereo not drawn) do in these assays?
DT40 TDP1 CPT: inactive; IL1B secr inh: inactive; HT1080 IDH1KD tx: inactive; TDP1 cell noCPT: inconclusive; HT1080-NT tox: inactive

How did Cc1ccc(OCCn2cc(C(=O)c3cccs3)c3ccccc32)cc1 do in these assays?
DT40 TDP1 CPT: 18µM; TDP1 cell noCPT: 13µM

How did COC(=O)[C@@H](NC(=O)C1CCCN(c2nc(C)c3ccc(C)cc3n2)C1)C(C)C (stereo partly drawn) do in these assays?
DT40 TDP1 CPT: inactive[9.04 µM]; TDP1 cell noCPT: inconclusive

What do the screens show for `O=C1c2oc3ccc(Cl)cc3c(=O)c2C(c2ccccn2)N1CCCN1CCOCC1` (stereo not drawn)?
DT40 TDP1 CPT: 23.1µM; IL1B secr inh: inactive; HT1080 IDH1KD tx: inactive; TDP1 cell noCPT: 29.1µM; uPA generation: inconclusive; HT1080-NT tox: inactive

What do the screens show for `Clc1ccc(-c2csc(N/N=C\c3cccnc3)n2)cc1`?
DT40 TDP1 CPT: inconclusive; IL1B secr inh: inactive; HT1080 IDH1KD tx: inactive; TDP1 cell noCPT: 15µM; uPA generation: inactive; HT1080-NT tox: inactive

What do the screens show for `N#C/C(=C\c1cccnc1)c1nc2ccccc2[nH]1`?
DT40 TDP1 CPT: inconclusive; IL1B secr inh: inactive; HT1080 IDH1KD tx: inconclusive; TDP1 cell noCPT: 5.8µM; uPA generation: inactive; HT1080-NT tox: inconclusive

What do the screens show for `N#Cc1ccc(OCC(=O)N2CCN(c3ccc(C(F)(F)F)cn3)CC2)cc1`?
DT40 TDP1 CPT: inactive; IL1B secr inh: inconclusive; HT1080 IDH1KD tx: inactive; TDP1 cell noCPT: inactive; uPA generation: inactive; HT1080-NT tox: inactive

How did CSc1ccc(/C=N/N2CCN(Cc3ccccc3)CC2)cc1 do in these assays?
DT40 TDP1 CPT: inactive; IL1B secr inh: inactive; HT1080 IDH1KD tx: inactive; TDP1 cell noCPT: inactive; uPA generation: inactive; HT1080-NT tox: inactive

What do the screens show for `CC(CC(c1ccccc1)N1CCc2ccccc2C1)=NO` (stereo not drawn)?
DT40 TDP1 CPT: inconclusive; IL1B secr inh: inactive; HT1080 IDH1KD tx: inactive; TDP1 cell noCPT: 18µM; HT1080-NT tox: inactive

What do the screens show for `Cc1ccc(NC(=O)c2ccc(S(=O)(=O)NCc3cccnc3)cc2)cc1C`?
DT40 TDP1 CPT: inconclusive; IL1B secr inh: inactive; HT1080 IDH1KD tx: inactive; TDP1 cell noCPT: inconclusive; uPA generation: inactive; HT1080-NT tox: inactive

What do the screens show for `CCOc1ccc(N(CC)S(=O)(=O)N2CCCC(C(=O)NCc3ccccc3OCC)C2)cc1` (stereo not drawn)?
DT40 TDP1 CPT: inconclusive; TDP1 cell noCPT: 16µM

Results for Cc1ccccc1C(=O)N1c2ccccc2OCC1C(C)(C)C (stereo not drawn) ?
DT40 TDP1 CPT: inconclusive; IL1B secr inh: inactive; HT1080 IDH1KD tx: inactive; TDP1 cell noCPT: 20.6µM; uPA generation: inactive; HT1080-NT tox: inactive

What do the screens show for `Cc1cccc(NC(=O)C(C)Sc2nc3ccccc3c(=O)n2CCCN2CCOCC2)c1` (stereo not drawn)?
DT40 TDP1 CPT: 23µM; IL1B secr inh: inconclusive; HT1080 IDH1KD tx: inconclusive; TDP1 cell noCPT: inactive; uPA generation: inconclusive; HT1080-NT tox: inactive[9.24 µM]

What do the screens show for `O=C(O)c1ccc(S(=O)(=O)c2ccc3c(c2)C(=O)N(NC(=O)c2cccnc2)C3=O)cc1`?
DT40 TDP1 CPT: inactive; IL1B secr inh: inactive; HT1080 IDH1KD tx: inactive; TDP1 cell noCPT: inactive; uPA generation: inactive; HT1080-NT tox: inactive

How did COC(=O)c1ccc(NC(=O)c2ccccc2-c2ccccc2C(=O)O)cc1 do in these assays?
DT40 TDP1 CPT: inactive; IL1B secr inh: inactive; HT1080 IDH1KD tx: inactive; TDP1 cell noCPT: inactive; uPA generation: inactive; HT1080-NT tox: inactive

What do the screens show for `Cc1ccc2c(c1)c1c(n2CC(O)Cn2nc(C)c(Br)c2C)C(=O)CCC1` (stereo not drawn)?
DT40 TDP1 CPT: 21µM; IL1B secr inh: inactive; HT1080 IDH1KD tx: inactive; TDP1 cell noCPT: 21µM; uPA generation: inactive; HT1080-NT tox: inactive
